Results on 40 sequences are retold here after the OligoGym collection.
Also: reference of the scale not given here.

In one test the target is FGFR1. The experiment in a line: pooled miR-30 sensor sort-seq; sequence = guide strand. As to conditions: shRNA.
As to TAAATCTCTGGTAACGACCCTT, the sensor-assay potency score (higher = more potent) was 0.102.
On the same count and under the same terms, under TTGAAGGTGGGTCTCTGTGAGG stands -0.69; under TTGAACTTCACTGTCTTGGCAG, 0.751; under TGTCTTTTTATAGTAGTCGATG, -1.03.
Sequence TTTGTGTTTTCTTCATAGCTAT showed a sensor-assay potency score (higher = more potent) of -0.428.
Same read-out and setting: under TTACTGGGCTTGTCCATGCGGT stands -0.849; under TCTTAAGTGAAGCACCTCCATC, -1.39; under TTTATAGTAGTCGATGTGGTGA, -0.221.
Still for that read-out and setting: under TTGTCTTTTTATAGTAGTCGAT stands -0.804.

For another test, the target named is FHOD1. The test is described as above. As to conditions: shRNA.
For TTGCAGAGCACAATCCTCCAAC, the sensor-assay potency score (higher = more potent) is -0.554.
Turning to TTCTTCGATGTCTCCATCCTCC, the sensor-assay potency score (higher = more potent) was -0.285.
The same measure, in the same setting: under TTTGTAGATGCTCCTCTCGCTG stands -1.11; under TCTGTCTCGGTGATCATGCGTC, -0.332.
On the same count and under the same terms, under TTGTTGATGAGGGTGACCGTGT stands -0.769; under TCGTAGAGCACAAGCTGCGTGC, -0.434; under TTCTACAAACACCAACAGCAGC, -1.07.
The same measure, in the same setting: under TAGCTTCTCAATGCCATCCTTG stands -0.31; under TTGTAGATGCTCCTCTCGCTGG, -0.582; under ATGACTGTCAGCATCTCCCCGG, -0.753.
TACAAACACCAACAGCAGCTTC had a sensor-assay potency score (higher = more potent) of -0.751.

Another test addresses FH. Described as above. As to conditions: shRNA.
TTGCTTCACACTGAGTAGGGTT came in with a sensor-assay potency score (higher = more potent) of -0.374.
Turning to TTTACATTCATATTTGTCTGAG, the sensor-assay potency score (higher = more potent) is -0.0374.
Same read-out and setting: under TTGCATTAGCAATCTTTGGATC stands -0.818; under TTTACTTGTTGAACATAACCAC, 0.162.
Still for that read-out and setting: under AACATAACCACTAAATTCCTGC stands -0.241; under TTTGCTATCTTCATCAGACTGC, 0.482; under TATATGAGGATTGAGAGCTGTC, 0.308.
The same measure, in the same setting: under TTGTCTGAGTTCCTGATCCAGT stands -0.75; under TTACATTCATATTTGTCTGAGT, 0.037.
Sequence TCTTAGACCTAGCACATCCTAG displayed a sensor-assay potency score (higher = more potent) of -0.529.
On the same count and under the same terms, under TTCATCAGCTTGTTGATCCTTT stands 0.529; under TTTATTAACATGATCGTTGGGA, 0.847.
On the same count and under the same terms, under TAACACATTTTTAATCATCATT stands -1.28; under TATTGCATTAGCAATCTTTGGA, 0.0448; under TTACTTGTTGAACATAACCACT, -1.14.
On the same count and under the same terms, under TTCTGTCACACCTCCAATCTTA stands -0.00125; under TTTCCTTTCAAACTTATCCGTT, -0.472; under TTCTATTGCAGCAGCAATGTGC, -0.565.
Take TGGATCAAGACCATAATCCTGG: the sensor-assay potency score (higher = more potent) came to 0.098.
Same read-out and setting: under TTAAAGTTCATCGTAGATCTCA stands 0.281.
